# From PubChem
# The list is not random: actives were taken first. Their share in the collection is about 7.3%.
# Rab9 promoter act = activators of Rab9 promoter; Huh7 Rab9 promoter-luciferase reporter, luminescence, 24 h; Potency, µM (doses to about 9.22 µM), inactives show at the top dose activation, negative = inhibition, hits mostly activators; 320,000 compounds, 2.8% hits; further: % of control where 0% means no effect; nearly all actives have a fitted effect of over 60% in size
#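 Quantitative HTS format; Huh7 Rab9-luciferase reporter cells (1500/well) receive compound 2 h post-plating, incubate 24 h at 37 °C, then get luciferase reagent for 10 min before luminescence reading.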
# FLuc modulator = firefly luciferase modulation, counter-screen for miR-21 project; purified FLuc, Km substrates, luminescence inhibition; AID 588342; P08659; 360,000 compounds, 6.9% hits; Potency, µM (highest dose often 57.5 µM), without a hit: at the top dose activity change, negative = inhibition, usual class: inhibitors;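 further: plate controls were vehicle for no effect and reference inhibitor for full effect; nearly all actives have a fitted effect of over 55% in size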
# Target sequence (P08659 whole entry, looked up): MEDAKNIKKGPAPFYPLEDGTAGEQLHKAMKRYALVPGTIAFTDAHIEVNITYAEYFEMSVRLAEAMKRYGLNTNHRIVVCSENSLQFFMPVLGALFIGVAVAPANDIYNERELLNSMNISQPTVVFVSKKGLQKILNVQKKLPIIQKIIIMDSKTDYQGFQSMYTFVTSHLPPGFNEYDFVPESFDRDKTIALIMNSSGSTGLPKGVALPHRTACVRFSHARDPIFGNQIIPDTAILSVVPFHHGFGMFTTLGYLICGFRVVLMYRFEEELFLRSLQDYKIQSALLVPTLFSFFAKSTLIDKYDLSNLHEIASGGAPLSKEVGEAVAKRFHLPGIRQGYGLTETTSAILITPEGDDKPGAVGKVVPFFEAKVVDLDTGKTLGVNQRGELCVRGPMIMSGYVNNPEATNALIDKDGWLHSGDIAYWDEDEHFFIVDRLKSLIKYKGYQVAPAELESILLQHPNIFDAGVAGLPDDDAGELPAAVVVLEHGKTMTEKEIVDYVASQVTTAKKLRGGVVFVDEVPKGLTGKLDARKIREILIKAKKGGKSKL
#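 Biochemical qHTS of compounds, final roughly 60 µM downward over six points, against 10 nM purified firefly luciferase using Km concentrations of substrates (10 uM D-luciferin, 10 uM ATP) in Tris acetate pH 7.5 buffer; luminescence output.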
# SMN2 splice enh = enhancers of SMN2 splice variant expression. HEK293 SMN2-luciferase splicing reporter, luminescence, 30-36 h. Potency, µM (highest dose often 46.1 µM), for the others: at the top dose activity change, positive = activation, most hits filed as activators. 210,000 compounds, 2.8% hits. AID 1458; further: % of control where 0% means no effect; nearly all actives have a fitted effect of over 55% in size
#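 HEK293 cells carry an SMN2 minigene-luciferase reporter in which exon 7 inclusion puts luciferase in frame. Cells were seeded at 2000 cells/well, attached for 10-12 hours, then exposed to compounds for 30-36 hours at 37C before ONE-Glo luminescence.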
# NPC1 prom act = NPC1 promoter activation; Huh7 NPC1 promoter luciferase reporter, 24 h; Potency, µM (top dose mostly 9.22 µM), for the others: top-dose activation, hits mostly activators; 320,000 compounds, 2.4% hits; AID 485313; further: % of control where 0% means no effect; nearly all actives have a fitted effect of over 60% in size
#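 Luminescence from an NPC1 promoter-driven luciferase reporter in stably transfected Huh7 cells was measured after 24 h compound treatment at 37 °C, followed by 10 min ambient incubation with luciferase detection reagent.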
# ELG1 genotox = inducers of genotoxicity in HEK293T ELG1-luciferase cells; HEK293T ELG1-luciferase reporter, luminescence, 16 h; Potency, µM (top dose mostly 46 µM), for the others: top-dose activity change, positive = activation, most hits filed as activators; 330,000 compounds, 1.3% hits; AID 504466; further: % of control where 0% means no effect; nearly all actives have a fitted effect of over 60% in size
#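 Quantitative HTS format in 1536-well plates. HEK293T ELG1-luciferase reporter cells receive test compound and are incubated 16 hr at 37 °C, 5% CO2; ONE-Glo added, 30 min room temperature, then luminescence read.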
# p53 reactivator = re-activators of mutant p53 | H1299 p53-A138V BP100-luciferase reporter, luminescence, 24 h | Potency, µM (top dose mostly 92.2 µM), for the others: top-dose activity change, positive = activation, hits mostly activators | 320,000 compounds, 0.063% hits | AID 504706; further: % of control where 0% means no effect; nearly all actives have a fitted effect of over 45% in size
#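 p53-null H1299 cells stably carrying temperature-sensitive p53-A138V and a BP100-luciferase reporter were pinned with compounds (4-point, 1:5 series) and held 24 hrs at 37 deg C. Luminescence was read 10 min after detection reagent.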
# * = called active by the depositor; ? = inconclusive; nt = no result given; [ ] = dose if it differs, or a comment. The call rests on the fitted dose curve; in most records, active means well fitted curve in the direction sought with a large enough effect; inconclusive means small, poorly fitted or top-dose-only effect, or another doubt; inactive means no such curve, though single readings can be large; an effect the other way counts as inactive or inconclusive. Potency means the concentration at half of the fitted maximal effect.
SMILES,Rab9 promoter act,FLuc modulator,SMN2 splice enh,NPC1 prom act,ELG1 genotox,p53 reactivator
COc1ccc(C(=O)Sc2ccc(Cl)cc2)cc1OC,-4.2%,2.69µM*,2.8%,-13.8%,-1.4%,?
Cc1cccc(NC(=O)Nc2cccs2)c1C,nt,?,5.2%,nt,nt,nt
S=C([S-])NCCNC(=S)[S-].[Zn+2],nt,nt,-15.3%,nt,nt,nt
O=C(Nc1ccccc1Cl)c1csc(-c2cccnc2)n1,2.82µM*,12µM*,nt,2.82µM*,18.1%,?
Cc1ccc(S(=O)(=O)Nc2ccc3c(c2)nc(C)n3C)cc1,-6.7%,1.9%,nt,2.8%,-4.4%,-0.1%
CCOC(=O)C(C)n1nc(C)c2sc3ccccc3c2c1=O (configuration not stated),9.3%,-2.4%,15.9%,-7.0%,-6.2%,2.0%
COc1ccc(-c2nc3ccccn3c2Cl)cc1,0.794µM*,0.426µM*,nt,3.16µM*,1.16µM*,?
Cc1ccc(S(=O)(=O)N/N=C/c2ccccc2O)cc1[N+](=O)[O-],-1.2%,15.1µM*,-24.9%,-0.9%,10.9%,4.8%
O=C(Nc1ccc2ccccc2c1)c1cn(-c2ccccc2)nc1-c1cccs1,24.7%,6.01µM*,-12.4%,-3.2%,1.3%,11.9%
O=C(Nc1nc(-c2ccc3c(c2)OCCO3)cs1)c1ccc(S(=O)(=O)N2CCCCC2)cc1,-9.7%,0.2%,-76.2%,-13.6%,-12.6%,-5.7%
C=CCSc1nnc2c(n1)[nH]c1c(C)cccc12,?,9.53µM*,-19.2%,3.55µM*,?,?
CC(C(=O)O)c1ccc(C(=O)c2ccccc2)s1 (configuration not stated),28.6%,16.9µM*,nt,6.1%,?,9.7%
Cc1ccc(NC(=O)Cn2c(=O)n(CCC(=O)N3CCc4ccccc4C3)c(=O)c3ccccc32)cc1,nt,-13.8%,2.2%,nt,nt,nt
CC(=O)Nc1ccc2nc(-c3cccn3C)[nH]c2c1,?,?,nt,27.4%,?,nt
COc1ccc(Cl)cc1NC(=O)Cn1c(=O)n(Cc2ccco2)c(=O)c2cccnc21,nt,3.4%,-13.4%,nt,nt,nt
COc1ccccc1NC(=O)CSc1nnc(NC(=O)NC2CCCCC2)s1,nt,2.39µM*,nt,nt,nt,nt
COc1ccc(-c2cc3ccc(O)cc3oc2=O)cc1,3.16µM*,4.78µM*,nt,1.26µM*,8.2µM*,?
CCCn1c2ccccc2c2nc3ccccc3nc21,1.8%,1.5%[2.3 µM],1.1%,-2.2%,-6.3%,-2.1%
Cc1ccc(NC(=O)c2c(C)oc3ccc(O)c(CN4CCCC4)c23)c(C)c1,nt,-1.0%,4.0%,nt,nt,nt
CCc1ccccc1NC(=O)CN(C)C(=O)CSc1nnc(Nc2cccc(C)c2)s1,-1.3%,12µM*,9.3%,1.0%,-0.6%,-1.5%
CC1(C)Cc2c(sc3nc(-c4cc5ccccc5o4)n(N)c(=O)c23)CO1,2.82µM*,6.01µM*,11.2µM*,3.16µM*,0.8%,?
Nc1ccc2nc(CCc3ccccc3)[nH]c2c1,?,?,?,19.8%,15.1%,?
Cc1cccc(NC(=O)CSc2ncc3c(n2)-c2ccccc2N(Cc2ccc(F)cc2)S3(=O)=O)c1C,nt,2.0%,nt,nt,nt,nt
CCC(=O)c1ccc(OCc2ccc(C(=O)OC)o2)c(OC)c1,24.2%,-16.1%,-14.4%,28.2%,8.4%,7.1%
Cc1nnc(SCC(=O)Nc2nsc(-c3ccc(C(C)(C)C)cc3)n2)s1,1.41µM*,10.7µM*,11.2µM*,1.41µM*,3.26µM*,?
SMILES,Rab9 promoter act,FLuc modulator,SMN2 splice enh,NPC1 prom act,ELG1 genotox,p53 reactivator
COc1cccc(C(=O)Nc2ccccc2-c2nc(-c3ccc(C)cc3)no2)c1,nt,1.2%,nt,nt,nt,nt
Cc1onc(-c2c(F)cccc2Cl)c1C(=O)N(Cc1ccccc1)C(C)C,0.3%,0.9%,nt,-3.7%,-10.2%,13.1%
Cc1ccc2cc(/C=N/NC(=O)c3ccc(F)cc3)c(Cl)nc2c1,0.3%,-2.0%,-22.4%,-3.1%,?,-2.8%
Clc1ccccc1/C=C/c1nc(-c2ccccn2)no1,?,0.107µM*,nt,0.224µM*,?,-5.6%
CC(=O)c1cc(NC(=O)c2ccc(C)cc2)c(=O)oc1C,-1.6%,16.9µM*,nt,-1.6%,?,?
CC[C@]12CCCN3CCc4c(n(c5ccccc45)[C@@](O)(C(=O)OC)C1)[C@@H]32,17.5%,-19.4%,nt,5.0%,16.4µM*,4.7%
O=C1C(Cl)=C(N2CCCCC2)C(=O)C(Cl)=C1c1cnc(N2CCCCC2)s1,-30.3%,9.53µM*,-66.6%,-28.5%,-4.1%,15.6%
N#Cc1cccc(-c2nc(Nc3ccccc3)c3ccccc3n2)c1,nt,nt,-2.8%,nt,nt,nt
CCN(CC)c1ccc(CN(C(=O)c2cc(=O)c3ccccc3o2)C2CCS(=O)(=O)C2)cc1 (configuration not stated),nt,-0.4%,-6.4%,nt,nt,nt
CCCOc1cccc(C2c3c(oc4ccc(F)cc4c3=O)C(=O)N2c2nc(C)c(C(C)=O)s2)c1 (configuration not stated),nt,0.3%,-3.6%,nt,nt,nt
CCOC(=O)/C=C(\C)N1N=C(c2ccccc2)CC1c1ccccc1 (configuration not stated),?,16.9µM*,?,7.9%,-8.5%,?
O=C(Cn1[nH]c(=O)c2ccccc2c1=O)OCC(=O)c1ccc(Br)cc1,1.8%,0.8%,nt,-1.3%,1.6%,0.2%
COc1ccccc1NC(CC(=O)c1ccccc1)C(=O)OCC(=O)c1ccc(C)c(C)c1 (configuration not stated),18.8%,3.01µM*,8.91µM*,15.7%,2.06µM*,nt
COc1cccc(Cn2c(=O)n(-c3ccccc3C)c(=O)c3c2c2cc(C)ccc2n3C)c1,nt,-1.7%,nt,nt,nt,nt
CC(=O)c1ccc(NC(=O)CSc2nccn2Cc2ccco2)cc1,nt,16.9µM*,nt,nt,nt,nt
OCCN1CN=C(Nc2nc3ccccc3o2)NC1,-2.1%,0.4%,4.2%,-1.4%,1.5%,?
CCc1ccc(/C=C2\Oc3cc(OC(=O)N4CCOCC4)ccc3C2=O)cc1,-10.5%,7.57µM*,-47.2%,-5.8%,-0.4%,-3.4%
O=C(NC1CCCCC1)c1ccc(-c2ccccc2[N+](=O)[O-])o1,1.41µM*,3.79µM*,nt,0.708µM*,2.06µM*,?
CCc1ccccc1NC(=O)CC1NCCNC1=O (configuration not stated),nt,-2.3%,1.8%,nt,nt,nt
CC1CCCN(C(=O)COC(=O)Cc2c(F)cccc2Cl)C1 (configuration not stated),?,16.9µM*,nt,?,?,?
CC(=O)Nc1ccc(NC(=O)C/C(C)=N/NC(=O)c2cccc3ccccc23)cc1,-6.0%,15.1µM*,nt,-10.7%,0.6%,2.0%
CCn1nc(NC(=O)c2ccccn2)c2cc3cc(C)ccc3nc21,2.9%,9.53µM*,19.0%,18.2%,-1.0%,2.1%
Cc1ccc(S(=O)(=O)c2cnc(SCC(=O)Nc3cccc(Cl)c3)nc2N)cc1C,nt,-1.4%,15.0%,nt,nt,nt
O=C(Nc1ccc(Cl)cc1Cl)c1ccc(Br)o1,?,13.5µM*,nt,2.24µM*,?,?
COC(=O)N/N=C/c1cn(Cc2ccccc2F)c2ccccc12,-3.4%,-12.3%,nt,-5.4%,0.5%,-3.0%
N/C(=N\OC(=O)c1ccc2c(c1)OCO2)c1ccncc1,2.51µM*,1.51µM*,nt,3.16µM*,?,14.1%
